Screening results from PubChem BioAssay.
These entries were drawn from the full list.
aSyn 5UTR act: Activators via SNCA 5'UTR binding, MLPCN | alpha-synuclein 5'UTR reporter, activators screen | 7.1% of 300,000 active | activity score, % (tested at 7.5 µM), hits read low; in the data active means activity score below about -60%
Numbers stand for hits.

Screening CCOC(=O)c1c(C)[nH]c(C(=O)C(C)Sc2ccc(Cl)cc2)c1C (stereo unspecified) returned aSyn 5UTR act -97.4.
Screening Cc1ccc2nc(-c3ccc4c(c3)OCCO4)cn2c1 returned aSyn 5UTR act inactive.
Screening O=C(Nc1ccc(F)cc1)Nc1ccc2c(c1)OCO2 returned aSyn 5UTR act -108.8.
`CCC(C)C(=O)N1CCc2cc(-c3csc(N)n3)ccc21` (stereo unspecified) gave aSyn 5UTR act -172.
O=C(CCCOc1ccccc1)N1CCCc2ccccc21 was read as aSyn 5UTR act -73.
Cn1cccc1C(=O)C(=O)Nc1ccccc1 was read as aSyn 5UTR act -112.2.
Fc1ccc(OCc2nc(-c3cccs3)no2)cc1 was read as aSyn 5UTR act -123.
Screening Cc1ccc(C(NC(=O)NCCCN2CCOCC2)=C(Cl)Cl)cc1F returned aSyn 5UTR act -70.
For Cc1ccc(SCC(=O)Nc2cccc(-c3nnc(-c4ccco4)o3)c2)cc1 the results were aSyn 5UTR act -144.
Screening CCN(CC)c1cc(C)c2cc(NC(=O)c3ccccc3F)ccc2n1 returned aSyn 5UTR act -125.
Cc1nn(-c2ccccc2)c2sc(C(=O)N3CCCCC3)cc12 was read as aSyn 5UTR act -68.
Screening COCCCNC(=O)c1ccc2nc(Cc3ccc(OC)cc3)oc2c1 returned aSyn 5UTR act -95.
`O=C(NCc1ccccc1)C1=C[C@@H](c2csc3ccccc23)C[C@@H](OCCCCO)O1` gave aSyn 5UTR act inactive.
`O=C(Nc1nnc(-c2ccc3c(c2)OCCO3)o1)C1CCCCC1` gave aSyn 5UTR act -88.3.
`CSc1ccccc1OCc1cc(C(=O)N2CCCC(C)C2)no1` (stereo unspecified) gave aSyn 5UTR act -134.3.
CCOC(=O)c1cnc(-c2ccccc2)nc1N was read as aSyn 5UTR act -148.1.
`CCOc1ccc2nc(NC(=O)c3cnc(C)cn3)sc2c1` gave aSyn 5UTR act -68.
Screening Cc1ccc(C)n1-n1c(C)nc2sc(-c3ccccc3)cc2c1=O returned aSyn 5UTR act -104.7.
COC(=O)c1ccc(NC(=O)Nc2ccccc2F)cc1 was read as aSyn 5UTR act -95.
O=C(Nc1cccc2ncccc12)c1ccc([N+](=O)[O-])o1 was read as aSyn 5UTR act -169.
Screening CC(C)c1ccc2[nH]c3c(c2c1)[C@@H]1CCN2C(=O)CCC[C@H](C3)[C@H]12 returned aSyn 5UTR act -93.
CC(=O)c1c(C)nc(-c2ccccc2)nc1N was read as aSyn 5UTR act -72.4.
Cc1ccn2c(CN3CCOCC3)c(-c3ccccc3)nc2c1 was read as aSyn 5UTR act -126.
For COC(=O)c1sccc1NC(=O)c1ccc2c(c1)OCO2 the results were aSyn 5UTR act -91.4.
Screening CCOC(=O)c1ccc(Nc2cnc3ccccc3n2)cc1 returned aSyn 5UTR act -176.
`Cc1cc2n(n1)C(c1ccc(N(C)C)cc1)Nc1ccccc1-2` (stereo unspecified) gave aSyn 5UTR act -155.9.
CCOC(=O)c1c(C)[nH]c(C2=NNC(=Nc3ccccc3OC)SC2)c1C was read as aSyn 5UTR act -90.
For O=C(Nc1nc(-c2cccc(Br)c2)cs1)Oc1ccccc1 the results were aSyn 5UTR act -101.0.
Screening Cc1cc(N2CCCCC2)nc2ccc(NC(=O)CCC(=O)NCCC(C)C)cc12 returned aSyn 5UTR act -131.3.
For CCCNC(=O)c1ccccc1NC(=O)c1ccc2c(c1)NC(=O)C(C)S2 (stereo unspecified) the results were aSyn 5UTR act -96.1.
Screening CC1CCN(C(=O)CCc2nnc(-c3ccccc3)o2)CC1 returned aSyn 5UTR act -106.
`O=C(NNC1=NCCCCC1)Nc1ccc(Cl)cc1` gave aSyn 5UTR act -68.
Screening CCOC(=O)C1(Cc2cccc(OC)c2)CCCN(C(=O)c2cc(C)on2)C1 (stereo unspecified) returned aSyn 5UTR act -110.
CC(=O)c1sc(NC(=O)COc2ccccc2)nc1C was read as aSyn 5UTR act -109.
Screening COc1ccccc1-c1cc2ccccc2[nH]1 returned aSyn 5UTR act -207.
`CC1CCC(=O)N(CCOc2ccccc2)CC1` (stereo unspecified) gave aSyn 5UTR act -80.
For Cc1c(Cl)cccc1N=Cc1ccc([N+](=O)[O-])s1 the results were aSyn 5UTR act -89.0.
`S=C(NC1CCCCC1)c1ccc2c(c1)OCO2` gave aSyn 5UTR act -64.8.
COc1ccc(-c2coc3cc(O)ccc3c2=O)cc1OC was read as aSyn 5UTR act -65.6.
Screening CC(C)(C)Nc1nc(Cl)nc(Nc2ccccc2)n1 returned aSyn 5UTR act -136.
For CCOC(=O)Cc1csc(NC(=O)/C=C\c2ccccc2)n1 the results were aSyn 5UTR act -74.
Screening COc1ccc(NC(=O)Nc2ccc(F)cc2)cn1 returned aSyn 5UTR act -65.
`CCOC(=O)Cc1ccc(NC(=O)c2ccc(C(C)(C)C)cc2)cc1` gave aSyn 5UTR act inactive.
